Sampled rows, rich in hits. Any-hit rate of the full collection: about 8%.
HCMV antiviral = qHTS Assay for inhibitors of the human cytomegalovirus (HCMV). HFF cells, HCMV-luciferase reporter, 72 h; hits give low values. 410,000 tested, 4.5% active. activity change, negative = inhibition, % at 57.5 µM; in the data active = activity change below about -60%; inconclusive = no clear call, values can overlap the other calls; inactive = above about -39%; note: % is set by controls: 0 for no effect and ±100 for the full control effect
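Inhibition of viral replication was scored as loss of reporter luminescence in HFFs infected with HCMV-luciferase (MOI 1 PFU/cell) for 72 h; compounds tested at 2 doses, normalized to buffer and Salinomycin controls.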
MARV entry inh = qHTS for inhibitors of binding or entry into cells for Marburg Virus. Potency, µM (top dose mostly 37.8 µM), without a hit: at the highest dose activity change, negative = inhibition, hits mostly inhibitors. Marburg virus pseudotyped entry inhibition, cell reporter. 300,000 tested, 1.8% active. AID 540276, 2011; calls by dose curve; tested in HEK293 cells; note: potency is the fitted concentration of half-maximal effect; % is set by controls: 0 for no effect and ±100 for the full control effect
SARS PLP yeast = qHTS of Yeast-based Assay for SARS-CoV PLP. S. cerevisiae expressing SARS-CoV PLpro, growth rescue. Potency, µM (highest dose often 32.9 µM), inactives show at the highest dose activity, positive = growth rescue, most hits filed as activators. 330,000 tested, 0.19% active. AID 485353, 2010; calls by dose curve; note: potency is the fitted concentration of half-maximal effect; 0% is about no effect; nearly all actives have a fitted effect of over 55% in size
Lassa entry inh = qHTS for Inhibitors of binding or entry into cells for Lassa Virus | Lassa virus pseudotype entry inhibition, cell reporter | Potency, µM (highest dose often 37.9 µM), for inactives: at the highest dose activity change, negative = inhibition, actives largely listed as inhibitors | 300,000 tested, 1.2% active | AID 540256, 2011; calls by dose curve; tested in HEK293 cells; note: potency is the fitted concentration of half-maximal effect; % is set by controls: 0 for no effect and ±100 for the full control effect; nearly all actives have a fitted effect of over 50% in size
HCV inh = qHTS Assay for Inhibitors of Hepatitis C Virus (HCV); Potency, µM (highest dose often 41.8 µM), for inactives: at the top dose activity change, negative = inhibition, hits mostly inhibitors; Huh7.5.1 HCVcc-Cre infection, luciferase reporter, 44 h; AID 651820, 2012; 340,000 tested, 3.4% active; active = well fitted inhibition curve with a large enough effect; inconclusive = small, poorly fitted or top-dose-only effect, or another doubt; inactive = no such curve, though single readings can be large or run the other way; note: potency is the fitted concentration of half-maximal effect; % is set by controls: 0 for no effect and ±100 for the full control effect
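Seed cells (1,000/well) for 4 h; treat with compound and infect with HCVcc-Cre, moi about 0.5. Incubate 44 h, then detect luciferase activity.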
FMDV inh = High Throughput Screening for Foot and Mouth Disease Virus Antivirals; FMDV antiviral cell-based qHTS; 410,000 tested, 1.2% active; Potency, µM (series often up to 57.9 µM), for inactives: at the highest dose activity change, negative = inhibition, usual class: inhibitors; calls by dose curve; tested in HEK293T cells; note: read-out not given here; potency is the fitted concentration of half-maximal effect; % is set by controls: 0 for no effect and ±100 for the full control effect; nearly all actives have a fitted effect of over 45% in size
An asterisk follows results filed as active; ? = inconclusive; . = no result given; [ ] = remark or other dose.

SMILES	HCMV antiviral	MARV entry inh	SARS PLP yeast	Lassa entry inh	HCV inh	FMDV inh
CCOC(=O)N1CCN(Cc2cc(=O)oc3ccc4ccccc4c23)CC1	11	-17%	-3%	-15%	-24%	20µM*
O=C(C1COc2ccccc2O1)N1CCN(c2ccc([N+](=O)[O-])cc2)CC1 (stereo unspecified)	-13	?	-12%	7%	22µM*	0%
Nc1nc(-c2ccccc2)nc(-c2ccccc2O)n1	76	-18%	.	-5%	?	0%
O=C(/C=C/c1cccs1)N1CCc2ccccc21	72	8.2µM*	-49%	?	-4%	-63%
CN(C)c1ccc(C(C(=O)NCC2CCCO2)N(Cc2ccccc2)C(=O)c2snc(C(N)=O)c2N)cc1 (stereo unspecified)	-17	?	2%	?	-6%	3%
O=C(Nc1ccc(F)cc1)c1ccc2c(=O)n3c(nc2c1)CCCCC3	33	.	-7%	4%[46.1 µM]	?	-9%
O=C(Nc1cnn(Cc2ccc(Cl)cc2)c1)c1cccs1	-15	.	0%	.	-14%	4%
Cc1cc(C)nc(Sc2ncnc(N)c2[N+](=O)[O-])n1	?	?	0%	-13%	22µM*	13µM*
O=C(Cc1ccccc1F)Nc1nc(-c2ccc(F)cc2)cs1	-14	?	-7%	4.5µM*	-11%	33%
CN(C)c1ccc(CNC2CC(C)(C)NC(C)(C)C2)cc1	20	?	-2%	12µM*	?	11%
CNS(=O)(=O)c1cn(CC(=O)Nc2ccc(F)cc2F)cc1S(=O)(=O)NC	0	.	.	3%[46.1 µM]	.	21%
Cc1cccc(NC(=O)c2ccc(N3CCCCC3)c([N+](=O)[O-])c2)n1	52	?	-20%	?	-27%	0%
CCOC(=O)C1=C(CN2CCC(C(=O)OCC)CC2)NC(=O)NC1c1ccc(Cl)cc1 (stereo unspecified)	4	-3%[46.1 µM]	.	2%[46.1 µM]	.	-30%
CCN1/C(=C\C=C\C2=[N+](CC)c3ccccc3C2(C)C)C(C)(C)c2ccccc21	.	0.71µM*	-33%	0.79µM*	0.56µM*	35µM*
Cc1[nH]n(-c2ccccc2)c(=O)c1N=Nc1ccccc1O	-99*	?	-4%	?	4.5µM*	5%
COc1ccc(NC(=O)CCN2C(=O)C3CC=CCC3C2=O)cc1S(=O)(=O)N1CCCCC1 (stereo unspecified)	-7	-2%	4%	1%	2%	-24%
CCOc1ccc(-c2nc(CSCC(=O)NCc3ccco3)c(C)o2)cc1	?	?	-8%	?	?	-9%
CN(Cc1ccccn1)Cc1nc(Cc2ccccc2Cl)no1	?	11%[46.1 µM]	1%	?	2%	1%
CCN(C(=O)CSc1nnc(Nc2ccc(OC)cc2)s1)C1CCS(=O)(=O)C1 (stereo unspecified)	97	0%[46.1 µM]	-43%	-13%[46.1 µM]	-21%	32%
COc1ccc2c(c1)[C@@H](NC(C)=O)[C@H](C)[C@@H](c1ccccc1)N2C(=O)Nc1ccc(C(F)(F)F)cc1	-27	.	.	.	.	.
C#CCN1C(=O)[C@]2(O[C@H](C)CC3=CCCC32)c2c(Br)cccc21 (stereo partly specified)	.	-15%[14.2 µM]	.	?	.	.
O=C(Nc1ccc(NC(=O)C2CC2)cn1)c1ccccc1	97	?	-7%	5.6µM*	10%	-19%
O=C1CC(=C(c2ccccc2)c2ccccc2)C(=O)N1CCCCN1CCN(c2cccc(Cl)c2)CC1	3	?	1%	?	11µM*	?
CCOc1cc(/C=C2\C(=O)N(c3nc(-c4ccc(Br)cc4)cs3)N=C2c2ccccc2)ccc1O	.	-3%[46.1 µM]	14%	21%	-21%	5.6µM*
Cc1nc2ncnn2c(N2CCCC(C(=O)Nc3ccccc3Br)C2)c1C (stereo unspecified)	-64*	-18%[46.1 µM]	2%	?	?	?
Cc1ccc(C)c(N2CCN(C(=O)C3CCN(c4nc(-c5ccc(C(C)C)cc5)no4)CC3)CC2)c1	-63*	.	.	?	.	?
Cc1cccc(NC(=O)CCCn2nc(C)c3c(C)n(-c4ccccc4)nc3c2=O)c1C	-10	.	.	6%[46.1 µM]	.	-10%

Bioassay records: PubChem BioAssay, National Center for Advancing Translational Sciences (NCATS)
